# Bioassay records deposited in PubChem BioAssay by The Scripps Research Institute Molecular Screening Center.
# Compounds with a hit are over-represented: about 2.6% of the library has one in this group of screens.
# PKA-R2B act – activators of human PKA-R2B complex. P22694+P31323. PKA-R2B holoenzyme dissociation, Cy5-IP20 fluorescence polarization; R2B truncated from residue 108, S112A mutant; 0% DMSO only, 100% 113 µM cGMP. activation, % at 11.4 µM. hit rate 0.079% among 340,000;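 active = activation above a cutoff set at the mean over all compounds plus 3 SD, cut at about 18% in these data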;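 also: higher means more holoenzyme dissociation and a rise in polarization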
# Target sequence (P31323 whole entry, looked up, other chains not shown, the tested form may be a part): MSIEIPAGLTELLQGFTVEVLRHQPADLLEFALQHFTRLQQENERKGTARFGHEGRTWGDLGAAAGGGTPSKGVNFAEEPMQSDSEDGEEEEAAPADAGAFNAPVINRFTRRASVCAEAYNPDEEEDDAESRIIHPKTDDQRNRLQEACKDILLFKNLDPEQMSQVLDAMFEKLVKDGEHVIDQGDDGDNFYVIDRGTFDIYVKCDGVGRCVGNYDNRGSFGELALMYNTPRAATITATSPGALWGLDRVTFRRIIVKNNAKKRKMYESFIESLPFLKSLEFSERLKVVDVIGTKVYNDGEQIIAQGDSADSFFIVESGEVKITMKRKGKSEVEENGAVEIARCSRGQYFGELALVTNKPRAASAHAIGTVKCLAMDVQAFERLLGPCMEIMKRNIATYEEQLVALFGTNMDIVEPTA
# PKA-R1A act – activates the PKA-R1A holoenzyme complex. P00514+P68181. PKA-R1A dissociation, Cy5-IP20 fluorescence polarization; scaled: DMSO 0%, 113 µM cGMP 100%. activation, % at 11.4 µM. hit rate 0.083% among 340,000. AID 504707;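 active = percent activation above the mean of all tested compounds plus 3 SD, cut at about 19% in these data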;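 also: higher means more PKAc released from R1A so a rise in polarization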
# PAFAH2 FP inh – inhibitors of human PAFAH2 | AID 492956 | hit rate 0.99% among 340,000 | inhibition, % at 3.39 µM | recombinant PAFAH2, FP-rhodamine activity probe, fluorescence polarization | Q99487;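 active = inhibition above the mean over all tested compounds plus 3 SD, cut at about 30% in these data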;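 also: inhibitors block probe labeling of enzyme so polarization drops; 0% = enzyme with DMSO and 100% = wells lacking PAFAH2 protein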
# pPAFAH inh – inhibitors of human plasma PAF acetylhydrolase (pPAFAH) | hit rate 1.5% among 330,000 | Q13093 | inhibition, % at 3.39 µM | recombinant pPAFAH, FP-rhodamine probe fluorescence polarization | AID 463082;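 active = inhibition above the mean inhibition across the screen plus 3 SD, cut at about 25% in these data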;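 also: inhibitors block binding of the rhodamine activity-based probe so polarization drops; 0% = enzyme with DMSO and 100% = wells lacking pPAFAH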
# PAFAH1B3 FP inh – inhibitors of human PAFAH1B3 | Q15102 | recombinant PAFAH1B3, FP-rhodamine probe, fluorescence polarization | inhibition, % at 3.39 µM | hit rate 0.28% among 340,000 | AID 492972;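 active = inhibition above the screen-wide average of all tested compounds plus 3 SD, cut at about 25% in these data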;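 also: 0% = enzyme with DMSO only and 100% = wells lacking PAFAH1B3 protein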
# PAFAH1B2 FP inh – blocks human PAF acetylhydrolase 1b catalytic subunit 2. inhibition, % at 3.39 µM. recombinant PAFAH1B2, FP-rhodamine activity probe, fluorescence polarization. P68402. hit rate 1.2% among 340,000;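 active = inhibition above the mean of all tested compounds plus 3 SD, cut at about 24% in these data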;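 also: 0% = enzyme with DMSO and 100% = wells lacking PAFAH1B2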
# * = called active by the depositor; · = no result shown.
SMILES,PKA-R2B act,PKA-R1A act,PAFAH2 FP inh,pPAFAH inh,PAFAH1B3 FP inh,PAFAH1B2 FP inh
CC1(c2ccccc2)NC(=O)N(NC(=O)COC(=O)c2cc(Br)ccc2O)C1=O (stereo not drawn),2,-3,-2,2,1,5
Cc1ccc(-c2c(C(=O)NCc3ccccc3)oc(=O)c3ccccc23)cc1,-11,-4,24,32*,1,10
Cc1cc(=O)c2c(N(C)C)cccc2[nH]1,10,8,·,·,·,·
CCC(C)Sc1ccc([C@@H]2[C@H]3C(=O)N(CC)C(=O)[C@H]3[C@]3(C(=O)OC)CCCN23)cc1OC (stereo partly drawn),-5,0,2,-1,-6,2
Cc1nnc(NC(=O)CC23CC4CC(CC(C4)C2)C3)s1,-3,-1,3,3,7,28*
N/C(=N\OC(=O)c1ccc(Cl)cc1Cl)c1ccc(Cl)cc1,3,-3,-22,-4,7,37*
CC(C)C(C(=O)NCC1CCCO1)N(Cc1ccco1)C(=O)CNS(=O)(=O)c1ccc(F)cc1 (stereo not drawn),5,-21,22,34*,7,2
Cc1ccc(OCC(=O)NCCNC(=O)c2ccccn2)cc1,-2,9,3,-1,-6,3
Cc1ccccc1C(=O)NCC(=O)OC(C)C(=O)NCc1ccco1 (stereo not drawn),-2,-7,7,2,0,-6
Cc1cnc(SCc2ccc(Cl)cc2Cl)[nH]c1=O,-4,8,5,6,11,27*
O=C(NCc1ccc(F)cc1)C1CCN(S(=O)(=O)c2ccc(Br)s2)CC1,-5,-1,-11,3,2,25*
Cc1cccc([N+](=O)[O-])c1NC(=O)COC(=O)C1CC2CCCC(C1)C2=O (stereo not drawn),-14,-7,9,3,6,3
Cc1cccc(C2=NN(c3ccc(Br)cc3)[C@@H](C(=O)N3CCOC3=O)[C@@H]2c2ccccc2)c1,-6,2,7,29*,11,2
COc1ccc(N2CCN(C(=O)CNC(=O)c3cccc(Br)c3)CC2)cc1,-2,3,10,9,6,0
O=c1cc(CN2CCOCC2)c2ccc(O)c(O)c2o1,7,5,1,8,9,5
COC(=O)C(C(C)=O)C1=C/C(=N\S(=O)(=O)c2ccc(C)cc2)c2ccccc2C1=O (stereo not drawn),-7,-9,4,3,1,1
COc1ccc(NS(=O)(=O)c2ccc(C)c(C(=O)NCc3cccnc3)c2)cc1,1,5,-5,7,2,-2
COc1cccc(-c2coc3c(C)c4oc(=O)c(CCC(=O)O)c(C)c4cc23)c1,1,5,10,25*,1,6
CCN(CC)CCNC(=O)c1ccc(NC(=O)c2cccc(-n3cnnn3)c2)cc1,-10,-3,-7,-1,2,-1
COC(=O)CCCN1C(=O)NC(c2ccc(-c3ccccc3)cc2)C(C(=O)OCc2ccccc2)=C1C (stereo not drawn),-3,-5,1,27*,9,4
O=C(COc1ccc(Br)cc1)NC(=S)Nc1ccccc1N1CCOCC1,0,-9,-10,2,9,26*
Cc1cc(C)nc(NS(=O)(=O)c2ccc(NC(=O)CCC(=O)O)cc2)n1,1,7,4,-2,4,7
O=C(N/C=C/c1ccco1)OCc1ccccc1,0,-1,5,26*,10,-2
CC(C)(C)c1ccc(C(=O)NCCC(=O)N2CCN(c3ncccn3)CC2)cc1,4,-2,1,0,-1,30*
COc1ccc(C)cc1NC(=O)c1ccc(S(=O)(=O)N2CCCCC2)cc1,9,4,3,4,5,4
SMILES,PKA-R2B act,PKA-R1A act,PAFAH2 FP inh,pPAFAH inh,PAFAH1B3 FP inh,PAFAH1B2 FP inh
O=C1NC(=S)SC1=C1CCCC1,-3,-7,4,34*,-1,2
C[C@@H]1CN([C@H](C)CO)C(=O)c2cccc(NC(=O)Nc3ccc(F)cc3)c2O[C@H]1CN(C)C(=O)Nc1ccc(C(F)(F)F)cc1,-2,-2,0,-9,6,50*
O=C(/C=N/O)Nc1ccc2sc3ccccc3c2c1,-1,-1,47*,33*,62*,42*
O=C(OCc1nnc(-c2ccccc2)o1)c1ccc([N+](=O)[O-])s1,2,12,31*,14,31*,24
COC(=O)c1cc(C(=O)c2cccc(Cl)c2Cl)cn1C,4,3,10,25*,5,2
CCc1ccccc1OCC(=O)Nc1cc(S(=O)(=O)N2CCOCC2)ccc1N1CCCCC1,-5,9,-6,·,3,1
